Laboratory results published in PubChem BioAssay (NCI).
The panel holds about 79,000 compounds, 15% with a hit somewhere; the sample as a whole holds those more often. Values without a mark were called inactive. The source made the active and inactive calls. Cut-off read from the data, not from the text of the source: active = growth inhibition above about 70%; inactive = the rest.

Key:
[1] = NCI Yeast Anticancer Drug Screen. Data for the wt1 strain (AID 149);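 note: 0% = growth of vehicle-treated wt1 cultures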; settings: S. cerevisiae wt1 strain (SPY 50644) growth inhibition, stronger effect = higher value
In short: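 Growth inhibition read against vehicle controls after compound exposure of the wt1 yeast strain.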

[2] = NCI Yeast Anticancer Drug Screen. Data for the rad50EPP+ strain (AID 151);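 note: 0% = growth of vehicle-treated control cultures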; settings: S. cerevisiae rad50 mutant strain, stronger effect = higher value
In short: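 Yeast strain carrying rad50 alteration (rad50EPP+) exposed to compounds; growth inhibition measured relative to vehicle-treated controls.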

[3] = NCI Yeast Anticancer Drug Screen. Data for the mgt1 strain (AID 153); settings: S. cerevisiae mgt1 mutant growth inhibition, stronger effect = higher value
In short: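 Yeast mgt1 strain (DNA repair/cell-cycle alteration panel) exposed to compounds; growth inhibition measured relative to vehicle-treated controls.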

[4] = NCI Yeast Anticancer Drug Screen. Data for the rad50 strain (AID 155);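 note: 0% = growth of vehicle-only cultures of the same strain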; settings: S. cerevisiae rad50 strain growth inhibition, stronger effect = higher value
In short: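 Readout: growth inhibition relative to vehicle-treated cultures. Compound exposure was carried out in a genetically defined yeast strain deficient in DNA damage repair.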

[5] = NCI Yeast Anticancer Drug Screen. Data for the mec2-1 strain (AID 157); settings: S. cerevisiae mec2-1 strain, stronger effect = higher value
In short: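 mec2-1 yeast strain, carrying an alteration in DNA damage repair or cell cycle control, was exposed to compounds; growth inhibition was measured relative to vehicle-treated controls.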

[6] = NCI Yeast Anticancer Drug Screen. Data for the rad14 strain (AID 159);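 note: 0% = growth of vehicle-treated control cultures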; settings: S. cerevisiae rad14 strain growth inhibition, stronger effect = higher value
In short: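 Growth inhibition vs vehicle controls; genetically altered yeast strain (DNA damage repair defect) treated with test compounds.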

[7] = NCI Yeast Anticancer Drug Screen. Data for the sgs1 mgt1 strain (AID 161);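 note: 0% = growth of cultures given vehicle only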; settings: S. cerevisiae sgs1 mgt1 strain, stronger effect = higher value
In short: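 Percent growth inhibition was derived by comparing compound-exposed mutant yeast with vehicle-exposed cultures. The strain carries alterations in DNA damage repair.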

[8] = NCI Yeast Anticancer Drug Screen. Data for the CLN2oe strain (AID 163);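 note: 0% = growth of vehicle-only control cultures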; settings: S. cerevisiae CLN2oe strain, stronger effect = higher value
In short: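 Yeast cells carrying a defined cell-cycle control alteration were exposed to test compounds. Growth inhibition was scored against vehicle-treated control cultures.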

[9] = NCI Yeast Anticancer Drug Screen. Data for the cln2 rad14 strain (AID 165);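 note: 0% = growth equal to vehicle treated cultures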; settings: S. cerevisiae cln2 rad14 strain, stronger effect = higher value
In short: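 Yeast carrying cln2 and rad14 alterations (cell cycle control and DNA damage repair) were exposed to compounds. Growth inhibition was measured against vehicle-treated controls.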

[10] = NCI Yeast Anticancer Drug Screen. Data for the bub3 strain (AID 167); settings: S. cerevisiae bub3 mutant strain, stronger effect = higher value
In short: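 Readout: yeast growth inhibition, expressed relative to vehicle-only wells. The test organism is a mutant strain from a panel with lesions in DNA repair or checkpoint genes.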

[11] = NCI Yeast Anticancer Drug Screen. Data for the wt2 strain (AID 169);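 note: 0% = growth of vehicle-treated yeast cultures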; settings: S. cerevisiae wt2 strain growth inhibition, stronger effect = higher value
In short: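 Yeast cells were exposed to test compounds, and growth inhibition was measured relative to vehicle-treated controls.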

[12] = NCI Yeast Anticancer Drug Screen. Data for the mlh1 strain (AID 171);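 note: 0% = growth of vehicle-treated control cultures of the same strain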; settings: S. cerevisiae mlh1 strain growth inhibition, stronger effect = higher value
In short: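 Yeast carrying a defined genetic alteration in DNA damage repair or cell cycle control were exposed to test compounds. Growth inhibition was measured relative to vehicle-treated controls.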

[13] = NCI Yeast Anticancer Drug Screen. Data for the sgs1 strain (AID 173);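 note: 0% = growth of vehicle-only control cultures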; settings: S. cerevisiae sgs1 mutant, stronger effect = higher value
In short: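 Yeast mutant strains carrying defined defects in DNA damage repair or cell cycle control were exposed to test compounds. Growth inhibition was scored against vehicle-treated controls.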

[14] = NCI Yeast Anticancer Drug Screen. Data for the rad18 strain (AID 177); settings: S. cerevisiae rad18 mutant growth inhibition, stronger effect = higher value
In short: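 Yeast carrying a defined DNA damage repair alteration were exposed to compounds. Growth inhibition was expressed relative to vehicle-treated controls.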

[15] = at 5.0 µM (retest, dose inferred, filed as 0.5)
[16] = at 50.0 µM (retest, dose inferred, filed as 5.0)

CCCOC(=O)C(F)C(Br)C(=O)OCCC (stereo not given)
growth inhibition ([1]; at 1.2 µM): 42% | growth inhibition ([1]; at 3.7 µM): 95% (active) | growth inhibition ([1]; at 11.0 µM): 98% (active) | growth inhibition ([1]; at 33.0 µM): 97% (active) | growth inhibition ([1]; at 100.0 µM): 99% (active) | growth inhibition ([2]; at 1.2 µM): 33% | growth inhibition ([2]; at 3.7 µM): 28% | growth inhibition ([2]; at 11.0 µM): 94% (active) | growth inhibition ([2]; at 33.0 µM): 98% (active) | growth inhibition ([2]; at 100.0 µM): 98% (active) | growth inhibition ([3]; at 1.2 µM): 54% | growth inhibition ([3]; at 3.7 µM): 90% (active) | growth inhibition ([3]; at 11.0 µM): 97% (active) | growth inhibition ([3]; at 33.0 µM): 98% (active) | growth inhibition ([3]; at 100.0 µM): 99% (active) | growth inhibition ([4]; at 1.2 µM): 58% | growth inhibition ([4]; at 3.7 µM): 90% (active) | growth inhibition [4, 15]: 44% | growth inhibition ([4]; at 11.0 µM): 97% (active) | growth inhibition ([4]; at 33.0 µM): 97% (active) | growth inhibition [4, 16]: 98% (active) | growth inhibition ([4]; at 50.0 µM): 89.8% (active) | growth inhibition ([4]; at 100.0 µM): 99% (active) | growth inhibition ([5]; at 1.2 µM): 71% (active) | growth inhibition ([5]; at 3.7 µM): 97% (active) | growth inhibition [5, 15]: 67% | growth inhibition ([5]; at 11.0 µM): 97% (active) | growth inhibition ([5]; at 33.0 µM): 98% (active) | growth inhibition [5, 16]: 100% (active) | growth inhibition ([5]; at 50.0 µM): 92% (active) | growth inhibition ([5]; at 100.0 µM): 99% (active) | growth inhibition ([6]; at 1.2 µM): 21% | growth inhibition ([6]; at 3.7 µM): 67% | growth inhibition ([6]; at 11.0 µM): 97% (active) | growth inhibition ([6]; at 33.0 µM): 97% (active) | growth inhibition ([6]; at 100.0 µM): 100% (active) | growth inhibition [7, 15]: 21% | growth inhibition [7, 16]: 98% (active) | growth inhibition ([7]; at 50.0 µM): 91.9% (active) | growth inhibition ([8]; at 1.2 µM): 48% | growth inhibition ([8]; at 3.7 µM): 87% (active) | growth inhibition ([8]; at 11.0 µM): 97% (active) | growth inhibition ([8]; at 33.0 µM): 97% (active) | growth inhibition ([8]; at 100.0 µM): 98% (active) | growth inhibition [9, 15]: 11% | growth inhibition [9, 16]: 70% (active) | growth inhibition ([9]; at 50.0 µM): 90.7% (active) | growth inhibition ([10]; at 1.2 µM): 38% | growth inhibition ([10]; at 3.7 µM): 82% (active) | growth inhibition [10, 15]: 30% | growth inhibition ([10]; at 11.0 µM): 93% (active) | growth inhibition ([10]; at 33.0 µM): 96% (active) | growth inhibition [10, 16]: 99% (active) | growth inhibition ([10]; at 50.0 µM): 90.5% (active) | growth inhibition ([10]; at 100.0 µM): 96% (active) | growth inhibition ([11]; at 1.2 µM): 57% | growth inhibition ([11]; at 3.7 µM): 98% (active) | growth inhibition ([11]; at 11.0 µM): 98% (active) | growth inhibition ([11]; at 33.0 µM): 98% (active) | growth inhibition ([11]; at 100.0 µM): 100% (active) | growth inhibition ([12]; at 1.2 µM): 40% | growth inhibition ([12]; at 3.7 µM): 92% (active) | growth inhibition ([12]; at 11.0 µM): 98% (active) | growth inhibition ([12]; at 33.0 µM): 97% (active) | growth inhibition ([12]; at 100.0 µM): 99% (active) | growth inhibition ([13]; at 1.2 µM): 50% | growth inhibition ([13]; at 3.7 µM): 96% (active) | growth inhibition ([13]; at 11.0 µM): 98% (active) | growth inhibition ([13]; at 33.0 µM): 97% (active) | growth inhibition ([13]; at 100.0 µM): 99% (active) | growth inhibition ([14]; at 1.2 µM): 59% | growth inhibition ([14]; at 3.7 µM): 93% (active) | growth inhibition ([14]; at 11.0 µM): 97% (active) | growth inhibition ([14]; at 33.0 µM): 96% (active) | growth inhibition ([14]; at 100.0 µM): 98% (active)
